Source: PubChem BioAssay (NCI)
The panel holds about 79,000 compounds, 15% with a hit somewhere; the sample as a whole holds those more often. Activity calls are given as the source filed them. No stated cut-off is given here; in the data, active means growth inhibition above about 70%; inactive means the rest.

What was measured:
[1] = NCI Yeast Anticancer Drug Screen. Data for the rad52 strain (AID 147);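 further: 0% = growth of vehicle-treated control cultures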; details: S. cerevisiae rad52 mutant growth inhibition, hits give high values
Procedure, shortened: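 Screen used a yeast mutant impaired in DNA repair. After compound exposure, growth was measured. Values reflect inhibition compared with vehicle-treated cells.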

[2] = NCI Yeast Anticancer Drug Screen. Data for the wt1 strain (AID 149);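 further: 0% = growth of vehicle-treated wt1 cultures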; details: S. cerevisiae wt1 strain (SPY 50644) growth inhibition, hits give high values
Procedure, shortened: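 wt1 yeast, compound-treated; % growth inhibition vs vehicle control.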

[3] = NCI Yeast Anticancer Drug Screen. Data for the rad50EPP+ strain (AID 151);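 further: 0% = growth of vehicle-treated control cultures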; details: S. cerevisiae rad50 mutant strain, hits give high values
Procedure, shortened: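 Exposing the rad50EPP+ strain to each compound, growth was compared with vehicle-only cultures to give inhibition.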

[4] = NCI Yeast Anticancer Drug Screen. Data for the mgt1 strain (AID 153); details: S. cerevisiae mgt1 mutant growth inhibition, hits give high values
Procedure, shortened: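 Genetically defined yeast (mgt1) treated with compound; inhibition of growth expressed against vehicle-treated controls.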

[5] = NCI Yeast Anticancer Drug Screen. Data for the rad50 strain (AID 155);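 further: 0% = growth of vehicle-only cultures of the same strain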; details: S. cerevisiae rad50 strain growth inhibition, hits give high values
Procedure, shortened: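 Genetically altered yeast (DNA repair pathway); compound treatment; growth inhibition vs vehicle ctrl.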

[6] = NCI Yeast Anticancer Drug Screen. Data for the mec2-1 strain (AID 157); details: S. cerevisiae mec2-1 strain, hits give high values
Procedure, shortened: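 Readout is yeast growth inhibition, normalised to vehicle-treated controls, in the mec2-1 strain exposed to compound.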

[7] = NCI Yeast Anticancer Drug Screen. Data for the rad14 strain (AID 159);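 further: 0% = growth of vehicle-treated control cultures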; details: S. cerevisiae rad14 strain growth inhibition, hits give high values
Procedure, shortened: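 Test compounds were applied to a repair-deficient yeast strain. Its growth was then compared with that of cultures given vehicle alone, and inhibition was expressed relative to those controls.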

[8] = NCI Yeast Anticancer Drug Screen. Data for the sgs1 mgt1 strain (AID 161);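 further: 0% = growth of cultures given vehicle only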; details: S. cerevisiae sgs1 mgt1 strain, hits give high values
Procedure, shortened: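 Compounds are added to genetically altered yeast, and growth is compared with cultures given vehicle alone to give percent inhibition.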

[9] = NCI Yeast Anticancer Drug Screen. Data for the CLN2oe strain (AID 163);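 further: 0% = growth of vehicle-only control cultures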; details: S. cerevisiae CLN2oe strain, hits give high values
Procedure, shortened: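 Values reflect how much compound exposure reduced yeast growth, referenced to vehicle-exposed cells. Assay organism is a strain with a defined genetic change affecting cell-cycle control.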

[10] = NCI Yeast Anticancer Drug Screen. Data for the cln2 rad14 strain (AID 165);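 further: 0% = growth equal to vehicle treated cultures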; details: S. cerevisiae cln2 rad14 strain, hits give high values
Procedure, shortened: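 Relative to vehicle controls, growth inhibition of compound-treated cln2 rad14 yeast was recorded.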

[11] = NCI Yeast Anticancer Drug Screen. Data for the bub3 strain (AID 167); details: S. cerevisiae bub3 mutant strain, hits give high values
Procedure, shortened: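 Yeast carrying a defined mutation is treated with each compound, and growth is compared with that of vehicle-exposed cells to give inhibition.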

[12] = NCI Yeast Anticancer Drug Screen. Data for the wt2 strain (AID 169);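 further: 0% = growth of vehicle-treated yeast cultures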; details: S. cerevisiae wt2 strain growth inhibition, hits give high values
Procedure, shortened: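 Values express reduction in yeast growth under compound treatment, referenced to vehicle-treated cells.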

[13] = NCI Yeast Anticancer Drug Screen. Data for the mlh1 strain (AID 171);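 further: 0% = growth of vehicle-treated control cultures of the same strain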; details: S. cerevisiae mlh1 strain growth inhibition, hits give high values
Procedure, shortened: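 Steps: expose the defined-mutant yeast strain to compound; expose a parallel culture to vehicle; measure growth; express compound effect as inhibition relative to the vehicle culture.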

[14] = NCI Yeast Anticancer Drug Screen. Data for the sgs1 strain (AID 173);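 further: 0% = growth of vehicle-only control cultures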; details: S. cerevisiae sgs1 mutant, hits give high values
Procedure, shortened: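 Treat defined-mutant yeast with compound; measure growth; calculate inhibition relative to vehicle-treated cells.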

[15] = NCI Yeast Anticancer Drug Screen. Data for the mlh1 rad18 strain (AID 175); details: S. cerevisiae mlh1 rad18 strain growth inhibition, hits give high values
Procedure, shortened: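 Test agents were incubated with a yeast strain of defined genotype (DNA damage repair defect). Inhibition of growth was derived by comparison with vehicle-exposed cultures.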

[16] = NCI Yeast Anticancer Drug Screen. Data for the rad18 strain (AID 177); details: S. cerevisiae rad18 mutant growth inhibition, hits give high values
Procedure, shortened: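 A genetically defined yeast mutant impaired in DNA damage repair was treated with test compounds, then its growth was measured against cultures receiving vehicle alone.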

[17] = at 5.0 µM (retest, dose inferred, filed as 0.5)
[18] = at 50.0 µM (retest, dose inferred, filed as 5.0)

Measured: growth inhibition

O=C(NNc1ccnc2cc(Cl)ccc12)/C(=C\c1ccccc1Cl)NC(=O)c1ccccc1
inactive: [1]; at 1.2 µM 15% | [1]; at 3.7 µM 11% | [1]; at 11.0 µM 40% | [1]; at 33.0 µM 38% | [1]; at 100.0 µM 38% | [2]; at 1.2 µM -80% | [2]; at 3.7 µM -1% | [2]; at 11.0 µM 6% | [2]; at 33.0 µM 21% | [2]; at 100.0 µM 28% | [3]; at 1.2 µM 17% | [3]; at 3.7 µM 55% | [4]; at 1.2 µM 2% | [4]; at 3.7 µM 23% | [4]; at 11.0 µM 32% | [4]; at 33.0 µM 61% | [4]; at 100.0 µM 62% | [5]; at 1.2 µM -1% | [5]; at 3.7 µM 4% | [5]; [17] -11% | [5]; at 11.0 µM 14% | [5]; at 33.0 µM 33% | [5]; [18] -18% | [5]; at 100.0 µM 30% | [6]; at 1.2 µM -5% | [6]; at 3.7 µM -1% | [6]; [17] -16% | [6]; at 11.0 µM -1% | [6]; at 33.0 µM 20% | [6]; [18] -30% | [6]; at 50.0 µM 39.6% | [6]; at 100.0 µM 14% | [7]; at 1.2 µM -2% | [7]; at 3.7 µM 1% | [7]; at 11.0 µM 1% | [7]; at 33.0 µM 3% | [7]; at 100.0 µM 0% | [8]; [17] -8% | [8]; [18] -37% | [9]; at 1.2 µM 11% | [9]; at 3.7 µM 32% | [10]; [17] 8% | [10]; [18] 22% | [10]; at 50.0 µM 55.4% | [11]; at 1.2 µM 0% | [11]; at 3.7 µM 14% | [11]; [17] 5% | [11]; at 11.0 µM 50% | [12]; at 1.2 µM 4% | [12]; at 3.7 µM 28% | [12]; at 11.0 µM 45% | [12]; at 33.0 µM 38% | [12]; at 100.0 µM 31% | [13]; at 1.2 µM -1% | [13]; at 3.7 µM 0% | [13]; at 11.0 µM 7% | [13]; at 33.0 µM 26% | [13]; at 100.0 µM 24% | [14]; at 1.2 µM 1% | [14]; at 3.7 µM 6% | [14]; at 11.0 µM 13% | [14]; at 33.0 µM 38% | [14]; at 100.0 µM 38% | [15]; [17] -13% | [15]; [18] 7% | [16]; at 1.2 µM -1% | [16]; at 3.7 µM 10% | [16]; at 11.0 µM 34% | [16]; at 33.0 µM 64% | [16]; at 100.0 µM 67%
active: [3]; at 11.0 µM 91% | [3]; at 33.0 µM 95% | [3]; at 100.0 µM 89% | [5]; at 50.0 µM 86.1% | [8]; at 50.0 µM 73% | [9]; at 11.0 µM 70% | [9]; at 33.0 µM 76% | [9]; at 100.0 µM 83% | [11]; at 33.0 µM 76% | [11]; [18] 80% | [11]; at 50.0 µM 85.8% | [11]; at 100.0 µM 76% | [15]; at 50.0 µM 90.1%
